Rab9 promoter act: qHTS Assay for Rab9 Promoter Activators; Huh7 Rab9 promoter-luciferase reporter, luminescence, 24 h; Potency, µM (top dose mostly 9.22 µM), for inactives: at the highest dose activation, negative = inhibition, hits mostly activators; actives 2.8% (n = 320,000); note: % of control where 0% means no effect; nearly all actives have a fitted effect of over 60% in size
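Luminescence from Amplite-detected luciferase (10 minutes, ambient) reports Rab9 promoter activation. Before that, stable Rab9-luciferase Huh7 cells (1500/well, reduced-serum OP-MEM I plus 10% FBS) were exposed to compound for 24 hours at 37C.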
NPC1 prom act: qHTS Assay for NPC1 Promoter Activators; AID 485313, 2010; Potency, µM (top dose mostly 9.22 µM), without a hit: at the highest dose activation, actives largely listed as activators; actives 2.4% (n = 320,000); Huh7 NPC1 promoter luciferase reporter, 24 h; note: % of control where 0% means no effect; nearly all actives have a fitted effect of over 60% in size
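Stably transfected Huh7 (NPC1 promoter→luciferase), 1500 cells/well in Opti-MEM + 10% FBS, 2 h settle, then compound 24 h at 37 °C. Luminescence after 10 min with Amplite reagent.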
uPA surface inh: qHTS for Inhibitors of Cell Surface uPA Generation | cell surface uPA generation assay, qHTS | actives 0.31% (n = 330,000) | Potency, µM (doses to about 38.3 µM), inactives show at the top dose activity change, negative = inhibition, actives largely listed as inhibitors; active = well fitted inhibition curve with a large enough effect; inconclusive = small, poorly fitted or top-dose-only effect; inactive = no such curve, though single readings can be large or run the other way; tested in mouse RAW 264.7 cells; note: % is set by controls: 0 for no effect and ±100 for the full control effect; nearly all actives have a fitted effect of over 55% in size
ELG1 genotox: qHTS screen for small molecules that induce genotoxicity in human embryonic kidney (HEK293T) cells expressing luciferase-tagged ELG1; HEK293T ELG1-luciferase reporter, luminescence, 16 h; Potency, µM (titrated, usually from 46 µM), without a hit: top-dose activity change, positive = activation, usual class: activators; actives 1.3% (n = 330,000); AID 504466, 2011; note: % of control where 0% means no effect; nearly all actives have a fitted effect of over 60% in size
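Screening used a luciferase reporter fused to human ELG1 in HEK293T cells. Luminescence was read on a CCD plate imager after 16 hr exposure and 30 min ONE-Glo incubation.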
SMN2 splice up: qHTS Assay for Enhancers of SMN2 Splice Variant Expression | actives 2.8% (n = 210,000) | AID 1458, 2008 | Potency, µM (titrated, usually from 46.1 µM), for the others: top-dose activity change, positive = activation, actives largely listed as activators | HEK293 SMN2-luciferase splicing reporter, luminescence, 30-36 h; note: % of control where 0% means no effect; nearly all actives have a fitted effect of over 55% in size
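HEK293 cells carry an SMN2 minigene-luciferase reporter in which exon 7 inclusion puts luciferase in frame. Cells were seeded at 2000 cells/well, attached for 10-12 hours, then exposed to compounds for 30-36 hours at 37C before ONE-Glo luminescence.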
FLuc counter: qHTS profiling assay for firefly luciferase inhibitor/activator using purifed enzyme and Km concentrations of substrates (counterscreen for miR-21 project); Potency, µM (series often up to 57.5 µM), inactives show at the top dose activity change, negative = inhibition, usual class: inhibitors; actives 6.9% (n = 360,000); Luciferin 4-monooxygenase (Photinus pyralis), P08659; purified FLuc, Km substrates, luminescence inhibition;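 note: plate controls were vehicle for no effect and reference inhibitor for full effect; nearly all actives have a fitted effect of over 55% in size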
Target sequence (P08659 whole entry, looked up): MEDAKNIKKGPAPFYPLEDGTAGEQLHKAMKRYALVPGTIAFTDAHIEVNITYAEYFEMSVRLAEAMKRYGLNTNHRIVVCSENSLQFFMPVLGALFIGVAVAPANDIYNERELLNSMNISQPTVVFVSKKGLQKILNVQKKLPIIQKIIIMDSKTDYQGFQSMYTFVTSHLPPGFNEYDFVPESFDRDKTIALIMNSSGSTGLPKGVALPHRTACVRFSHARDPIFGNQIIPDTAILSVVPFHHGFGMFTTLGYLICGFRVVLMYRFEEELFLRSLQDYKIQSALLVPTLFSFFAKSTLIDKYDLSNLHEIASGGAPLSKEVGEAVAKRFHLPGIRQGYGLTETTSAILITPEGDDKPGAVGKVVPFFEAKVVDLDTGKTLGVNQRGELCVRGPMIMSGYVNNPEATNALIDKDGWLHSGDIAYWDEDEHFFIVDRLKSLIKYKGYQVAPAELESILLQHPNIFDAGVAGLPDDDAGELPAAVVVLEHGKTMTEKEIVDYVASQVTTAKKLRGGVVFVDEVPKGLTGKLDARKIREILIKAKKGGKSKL
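Purified P. pyralis luciferase (10nM final) with 10uM D-luciferin and 10uM ATP (Km levels) in 50mM Tris acetate pH 7.5, 10mM Mg acetate, 0.01% Tween-20, 0.05% BSA; qHTS 6-point titration, ~60 µM downward; luminescence read.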
* hit, by the source's call; u = inconclusive; x = not tested or not shown; [ ] = remark or other dose. Only some compounds are listed: those with a hit (about 7.3% of all), similar ones and a draw of the others. Unless noted, calls come from the whole dose curve; as a rule, active = well fitted curve in the direction sought with a large enough effect; inconclusive = small, poorly fitted or top-dose-only effect, or another doubt; inactive = no such curve, though single readings can be large; an effect the other way counts as inactive or inconclusive. Potency is the fitted concentration of half-maximal effect.

SMILES | Rab9 promoter act | NPC1 prom act | uPA surface inh | ELG1 genotox | SMN2 splice up | FLuc counter
CCCCNC(=O)/C(C#N)=C/c1cccnc1 | 3% | 4% | 0% | 13% | 5µM* | 1%
C/C(=N\NC(=O)c1ccc(CSc2nncn2C)cc1)c1cccs1 | 3.5µM* | u | -2% | u | 13µM* | 24µM*
CCOC(=O)Cc1ccc(NC(=O)c2cccc([N+](=O)[O-])c2)cc1 | 18% | 17% | -16% | 6% | 10% | u
CCc1cccc(NC(=O)c2c(C)oc3ncnc(N4CCCCC4)c23)c1 | x | x | x | x | x | -3%
Cn1c(=O)[nH]c(=O)c2c1nc1n2CCN1c1ccccc1 | x | x | x | x | 2% | -6%
CCN(CC)C(=O)c1[nH]cnc1C(=O)NCc1ccc(CNC(=O)OC(C)(C)C)cc1 | -1% | 0% | 7% | 0% | x | 3%
O=C(COc1ccc(F)cc1)N1CCC(c2ccccc2)C1 (centres undefined) | u | 29% | -6% | u | 13µM* | 19µM*
O=C(NCCc1ccc(Cl)cc1)c1cc2ccccn2n1 | 17% | 3% | -1% | 3% | x | -18%
O=C(NC1CC(=O)N(c2ccc(Cl)cc2)C1)c1cc2ccccc2o1 (centres undefined) | x | x | x | x | x | 0%
Cc1ccc2c(COC(=O)c3ccccc3F)cc(=O)oc2c1 | u | u | 0% | 2.1µM* | x | 0.19µM*
COc1cccc(OC)c1Cn1nnc2c(=O)[nH]c(C3CCN(C(=O)c4ccccc4)CC3)nc21 | x | x | x | x | -5% | -7%
COc1ccc(CCNc2cc(C)nc3c(-c4ccccc4)cnn23)cc1OC | -1% | 0% | 7% | -5% | -29% | -7%
COc1ccc(-c2cc(C(=O)N3CCN(c4ncccn4)CC3)c3ccccc3n2)cc1OC | 0% | 7% | -13% | -3% | x | 13µM*
COC(=O)/C=C1\S/C(=N/N=C/c2ccc(Cl)cc2)NC1=O | -2% | -3% | 2% | -1% | x | 11µM*
CCC(C)NC(=O)Cn1c(=O)n(CCCC(=O)NCc2ccc(C)cc2)c(=O)c2ccccc21 (centres undefined) | x | x | x | x | -2% | 4%
COc1ccccc1NC(=O)c1ccc(-c2ccc(Br)cc2)o1 | -11% | -19% | -14% | 20% | 3% | 8.5µM*
CC(=O)N1CCCN(C(=O)c2cc(COc3c(F)cccc3F)on2)CC1 | 13% | 0% | -3% | -2% | x | 3%
Cc1c(CC(=O)N[C@@H](C)C(=O)O)c(=O)oc2cc3occ(-c4ccccc4)c3cc12 | -2% | -1% | -6% | -6% | x | 21µM*
COc1ccc(OCc2cccc(C(=O)Nc3cc(C)on3)c2)cc1 | 0.1µM* | 0.1µM* | -3% | u | 0.2µM* | 3.8µM*
CCOc1ccc(-c2ccc(SCC)nn2)cc1 | 0.63µM* | 0.71µM* | -13% | 1.2µM* | 4.5µM* | 1.2µM*
COc1ccc(C(=O)Nc2c(C(=O)c3ccccc3)oc3ccccc23)cc1 | x | x | x | x | 14% | -1%
CCC(=O)Oc1ccc(-c2nc3ccccc3c(=O)o2)cc1 | x | x | x | x | -5% | 1.7µM*
CCc1ccc(-c2cc(C(=O)Nc3c(C)n(C)n(-c4ccccc4)c3=O)c3ccccc3n2)s1 | 5% | 1% | x | -8% | -10% | 12µM*
Cc1ccc(NC(=O)CSc2nnc(NC(=O)C3CC3)s2)cc1 | 4% | 1% | 10% | u | x | 0%
CCOc1ccc(NC(=O)Nc2cnccn2)cc1 | u | 12% | 2% | 7% | u | u
SMILES | Rab9 promoter act | NPC1 prom act | uPA surface inh | ELG1 genotox | SMN2 splice up | FLuc counter
CN(C(=O)Nc1cn(C)c(=O)c2ccccc12)c1ccccc1 | x | x | x | x | x | -1%
CCC1=C2CC[C@H]3C(=O)N(c4ccccc4)C(=O)[C@H]3[C@H]2[C@@]2(Cc3ccccc3)C(=NCCOC)OC(=O)N2C1=O | x | x | x | x | -3% | x
CN(CC(=O)Nc1ccccc1Br)C(=O)c1cccn1C | 1% | -6% | 3% | -4% | x | 1%
COc1ccc(COc2cc(-c3cccc(OC)c3)nc3ccc(N)cc23)cc1 | -24% | -5% | 1.1µM* | 14% | -41% | u
O=C(c1ccccc1)c1ccc(OC(=O)N2CCOCC2)cc1 | 16% | 13% | 7% | 3% | -16% | -14%
CSC1=NC(=O)/C(=C\c2cccc3ccccc23)S1 | -6% | -16% | 3% | 6% | 1% | 7.6µM*
CCOC(=O)c1nn(-c2ccc3c(c2)OCO3)cc1O | u | 3.2µM* | -5% | u | u | 12µM*
CC(=O)N[C@H](Cc1c[nH]c2ccccc12)C(=O)O | x | x | 3% | x | -12%[9.22 µM] | x
Fc1ccccc1CSc1nnc(-c2cccnc2)o1 | 3.2µM* | 4µM* | 7% | u | u | 17µM*
CCC(C)(C)NS(=O)(=O)c1cc(-c2cc(C)no2)ccc1C | x | x | x | x | x | -13%
Cc1oc(-c2ccccc2F)nc1CS(=O)(=O)CC(=O)N1CCN(c2ccc(Cl)cc2)CC1 | x | x | x | x | -44% | -12%
Nc1nc2c(c(=O)[nH]1)N[C@H](CCNc1ccc(C(=O)O)cc1)CN2 | x | x | x | x | -4%[9.22 µM] | x
COc1ccc(NC(=O)N2CCCC3(CCN(S(C)(=O)=O)CC3)C2)cc1 | x | x | x | x | 1% | x
CCOC(=O)CNC(c1ccccc1)c1cc(Br)ccc1NC(=O)CCN1CCOCC1 (centres undefined) | -5% | -1% | 13µM* | -3% | -55% | -2%
CCC(CC)C(=O)Nc1cc(-c2cn3cccnc3n2)ccc1OC | x | x | x | x | x | -9%
CC(=O)Nc1ccc(NC(=O)C(F)(F)F)cc1 | 1% | -2% | x | -3% | 7% | -3%
c1ccc2sc(NCC3CCCO3)nc2c1 (centres undefined) | 1.4µM* | 2.2µM* | -3% | u | 10µM* | 21µM*
Cc1nc(N/N=C/c2ccccn2)sc1C | -41% | -30% | -13% | 0.13µM* | x | 0.15µM*
COc1cccc2c1OCC/C2=N\NC(=O)COc1ccccc1C | 1% | 9% | -3% | 9% | 17% | 6.7µM*
CCOc1ccc2ccccc2c1/C=N/NC(=O)c1ccc(C)nc1 | 3% | 0% | 2% | 6% | x | 4.8µM*
COc1cc2c(cc1OC)C(COc1ccc3c(C)cc(=O)oc3c1)N(C(=O)c1cccc(C)c1)CC2 (centres undefined) | x | x | x | x | 9% | 0%
CC1Oc2ccccc2C=C1/C=N/Nc1ccc(C(=O)O)cc1 (centres undefined) | u | u | 11% | 1.2µM* | x | 0.54µM*
CCn1c(SCC(=O)Nc2ccc3c(c2)OCCO3)nnc1-c1ccco1 | 3% | -1% | -6% | -2% | -8% | 15µM*
CC(C)c1ccc(/C=N/NC(=O)c2ccc(-n3cnnn3)cc2)cc1 | -1% | -1% | -5% | -6% | x | 5.4µM*
